The panel holds about 79,000 compounds, 15% with a hit somewhere; the sample as a whole holds those more often. Activity calls are given as the source filed them. No stated cut-off is given here; in the data, active means growth inhibition above about 70%; inactive means the rest.
Legend:
[1] = NCI Yeast Anticancer Drug Screen. Data for the rad52 strain (AID 147);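 further: 0% = growth of vehicle-treated control cultures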; details: S. cerevisiae rad52 mutant growth inhibition, stronger effect = higher value
Method in brief: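 Here a repair-compromised yeast strain receives each compound; its growth is then quantified and normalised to vehicle-only controls.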

[2] = NCI Yeast Anticancer Drug Screen. Data for the wt1 strain (AID 149);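 further: 0% = growth of vehicle-treated wt1 cultures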; details: S. cerevisiae wt1 strain (SPY 50644) growth inhibition, stronger effect = higher value
Method in brief: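 Vehicle-normalised growth inhibition; strain wt1; compound exposure.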

[3] = NCI Yeast Anticancer Drug Screen. Data for the rad50EPP+ strain (AID 151);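 further: 0% = growth of vehicle-treated control cultures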; details: S. cerevisiae rad50 mutant strain, stronger effect = higher value
Method in brief: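 Read-out is yeast growth inhibition relative to vehicle; cells used were the rad50EPP+ strain.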

[4] = NCI Yeast Anticancer Drug Screen. Data for the mgt1 strain (AID 153); details: S. cerevisiae mgt1 mutant growth inhibition, stronger effect = higher value
Method in brief: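 Measured: inhibition of mgt1 yeast growth by compound, normalized to vehicle-treated cultures.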

[5] = NCI Yeast Anticancer Drug Screen. Data for the rad50 strain (AID 155);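 further: 0% = growth of vehicle-only cultures of the same strain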; details: S. cerevisiae rad50 strain growth inhibition, stronger effect = higher value
Method in brief: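 A DNA repair-deficient yeast mutant serves as the test organism; compound-induced growth inhibition is calculated against vehicle-treated cells.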

[6] = NCI Yeast Anticancer Drug Screen. Data for the mec2-1 strain (AID 157); details: S. cerevisiae mec2-1 strain, stronger effect = higher value
Method in brief: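 Using mec2-1 yeast: add compound, measure growth, express inhibition versus vehicle-treated cultures.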

[7] = NCI Yeast Anticancer Drug Screen. Data for the rad14 strain (AID 159);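 further: 0% = growth of vehicle-treated control cultures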; details: S. cerevisiae rad14 strain growth inhibition, stronger effect = higher value
Method in brief: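 Vehicle-treated cultures served as the baseline for growth inhibition of a DNA repair-mutant yeast strain exposed to each compound.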

[8] = NCI Yeast Anticancer Drug Screen. Data for the sgs1 mgt1 strain (AID 161);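 further: 0% = growth of cultures given vehicle only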; details: S. cerevisiae sgs1 mgt1 strain, stronger effect = higher value
Method in brief: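 Growth of a repair-deficient yeast mutant was monitored after compound treatment and expressed as inhibition relative to vehicle-treated cultures.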

[9] = NCI Yeast Anticancer Drug Screen. Data for the cln2 rad14 strain (AID 165);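 further: 0% = growth equal to vehicle treated cultures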; details: S. cerevisiae cln2 rad14 strain, stronger effect = higher value
Method in brief: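 Yeast strain cln2 rad14, bearing defects in cell cycle control and DNA repair, serves as the test system; values reflect growth inhibition compared with vehicle.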

[10] = NCI Yeast Anticancer Drug Screen. Data for the bub3 strain (AID 167); details: S. cerevisiae bub3 mutant strain, stronger effect = higher value
Method in brief: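 Inhibition values come from growth of compound-treated mutant yeast normalised to vehicle-treated controls.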

[11] = NCI Yeast Anticancer Drug Screen. Data for the wt2 strain (AID 169);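 further: 0% = growth of vehicle-treated yeast cultures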; details: S. cerevisiae wt2 strain growth inhibition, stronger effect = higher value
Method in brief: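 Treated yeast vs. vehicle-treated yeast: growth inhibition determined.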

[12] = NCI Yeast Anticancer Drug Screen. Data for the mlh1 strain (AID 171);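 further: 0% = growth of vehicle-treated control cultures of the same strain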; details: S. cerevisiae mlh1 strain growth inhibition, stronger effect = higher value
Method in brief: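 A yeast strain with a defined genetic lesion serves as the test organism. Cultures receive compound or vehicle, and growth is measured.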

[13] = NCI Yeast Anticancer Drug Screen. Data for the sgs1 strain (AID 173);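 further: 0% = growth of vehicle-only control cultures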; details: S. cerevisiae sgs1 mutant, stronger effect = higher value
Method in brief: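 A genetically defined yeast mutant is incubated with the test compound, and its growth is compared to that of the same strain given vehicle.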

[14] = NCI Yeast Anticancer Drug Screen. Data for the mlh1 rad18 strain (AID 175); details: S. cerevisiae mlh1 rad18 strain growth inhibition, stronger effect = higher value
Method in brief: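 Steps: expose repair-defective yeast to compound; measure growth; express inhibition against vehicle-treated controls.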

[15] = NCI Yeast Anticancer Drug Screen. Data for the rad18 strain (AID 177); details: S. cerevisiae rad18 mutant growth inhibition, stronger effect = higher value
Method in brief: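 Measured value is growth inhibition of a yeast strain bearing a DNA repair alteration, referenced to vehicle-treated cells.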

[16] = at 5.0 µM (retest, dose inferred, filed as 0.5)
[17] = at 50.0 µM (retest, dose inferred, filed as 5.0)

Measured: growth inhibition

CCO/C(C)=C(/C#N)C(N)=S
inactive: [1]; at 1.2 µM -1% | [1]; at 3.7 µM -1% | [1]; at 11.0 µM -1% | [1]; at 33.0 µM -2% | [1]; at 100.0 µM 3% | [2]; at 1.2 µM -1% | [2]; at 3.7 µM -2% | [2]; at 11.0 µM 0% | [2]; at 33.0 µM 0% | [2]; at 100.0 µM 1% | [3]; at 1.2 µM -3% | [3]; at 3.7 µM -6% | [3]; at 11.0 µM -11% | [3]; at 33.0 µM -16% | [3]; at 100.0 µM 2% | [4]; at 1.2 µM -2% | [4]; at 3.7 µM -4% | [4]; at 11.0 µM -5% | [4]; at 33.0 µM 14% | [4]; at 100.0 µM 0% | [5]; at 1.2 µM 1% | [5]; at 3.7 µM -1% | [5]; [16] 13% | [5]; at 11.0 µM -1% | [5]; at 33.0 µM 0% | [5]; [17] 67% | [5]; at 50.0 µM 60% | [5]; at 100.0 µM 2% | [6]; at 1.2 µM -2% | [6]; at 3.7 µM 1% | [6]; [16] 3% | [6]; at 11.0 µM -1% | [6]; at 33.0 µM -1% | [6]; [17] 2% | [6]; at 50.0 µM 35.5% | [6]; at 100.0 µM 1% | [7]; at 1.2 µM -2% | [7]; at 3.7 µM -2% | [7]; at 11.0 µM 0% | [7]; at 33.0 µM 0% | [7]; at 100.0 µM 4% | [8]; [16] -9% | [8]; at 50.0 µM 40.3% | [9]; [16] 5% | [9]; [17] 21% | [10]; at 1.2 µM -4% | [10]; at 3.7 µM -3% | [10]; [16] 4% | [10]; at 11.0 µM -3% | [10]; at 33.0 µM -7% | [10]; at 100.0 µM -4% | [11]; at 1.2 µM -1% | [11]; at 3.7 µM -2% | [11]; at 11.0 µM 0% | [11]; at 33.0 µM 1% | [11]; at 100.0 µM 1% | [12]; at 1.2 µM -2% | [12]; at 3.7 µM -3% | [12]; at 11.0 µM -1% | [12]; at 33.0 µM -3% | [12]; at 100.0 µM 0% | [13]; at 1.2 µM -1% | [13]; at 3.7 µM 3% | [13]; at 11.0 µM 1% | [13]; at 33.0 µM 3% | [13]; at 100.0 µM 6% | [14]; [16] 3% | [14]; at 50.0 µM 42.9% | [15]; at 1.2 µM 0% | [15]; at 3.7 µM -1% | [15]; at 11.0 µM 7% | [15]; at 33.0 µM -1% | [15]; at 100.0 µM 4%
active: [8]; [17] 73% | [9]; at 50.0 µM 85.3% | [10]; [17] 70% | [10]; at 50.0 µM 74.7% | [14]; [17] 84%

CCOC(=O)c1[nH]cc(C)c1-c1cccn1-c1ccc(Cl)cc1[N+](=O)[O-]
inactive: [1]; at 1.2 µM 13% | [1]; at 3.7 µM 19% | [1]; at 11.0 µM 27% | [1]; at 33.0 µM 25% | [2]; at 1.2 µM 16% | [2]; at 3.7 µM 6% | [2]; at 11.0 µM 16% | [2]; at 33.0 µM 12% | [3]; at 1.2 µM 22% | [3]; at 3.7 µM 30% | [3]; at 11.0 µM 32% | [3]; at 33.0 µM 32% | [3]; at 100.0 µM 55% | [4]; at 1.2 µM 3% | [4]; at 3.7 µM 17% | [4]; at 11.0 µM 20% | [4]; at 33.0 µM 48% | [5]; at 1.2 µM 1% | [5]; at 3.7 µM 8% | [5]; [16] 13% | [5]; at 11.0 µM 14% | [5]; at 33.0 µM 19% | [5]; [17] 43% | [5]; at 50.0 µM 32.5% | [6]; at 1.2 µM 4% | [6]; at 3.7 µM 15% | [6]; [16] 3% | [6]; at 11.0 µM -7% | [6]; at 33.0 µM 14% | [6]; [17] 48% | [6]; at 50.0 µM 46.1% | [7]; at 1.2 µM 21% | [7]; at 3.7 µM 15% | [7]; at 11.0 µM 16% | [7]; at 33.0 µM 31% | [8]; [16] 8% | [8]; at 50.0 µM 64.1% | [9]; [16] 11% | [9]; [17] 67% | [9]; at 50.0 µM 21.3% | [10]; at 1.2 µM 15% | [10]; at 3.7 µM 13% | [10]; [16] 9% | [10]; at 11.0 µM 12% | [10]; at 33.0 µM 32% | [10]; [17] 68% | [10]; at 50.0 µM 28.8% | [11]; at 1.2 µM -20% | [11]; at 3.7 µM -23% | [11]; at 11.0 µM -17% | [13]; at 1.2 µM 17% | [13]; at 3.7 µM 22% | [13]; at 11.0 µM 21% | [13]; at 33.0 µM 49% | [14]; [16] 11% | [14]; [17] 65% | [14]; at 50.0 µM 39.7% | [15]; at 1.2 µM 23% | [15]; at 3.7 µM 6% | [15]; at 11.0 µM 7% | [15]; at 33.0 µM 25%
active: [1]; at 100.0 µM 89% | [2]; at 100.0 µM 80% | [4]; at 100.0 µM 96% | [5]; at 100.0 µM 90% | [6]; at 100.0 µM 85% | [7]; at 100.0 µM 90% | [8]; [17] 87% | [10]; at 100.0 µM 91% | [11]; at 33.0 µM 84% | [11]; at 100.0 µM 93% | [13]; at 100.0 µM 95% | [15]; at 100.0 µM 89%
